Tests used:
Conditions in all cases: Compound Concentration (nM):1000
[1] = system: WEE1
[2] = system: WEE2
[3] = system: WNK1
[4] = system: WNK2
[5] = system: WNK3
[6] = system: WNK4
[7] = system: T1, YANK1
T1 construct: gene STK32A

[8] = system: T2, YANK2
T2 construct: gene STK32B

[9] = system: T3, YANK3
T3 construct: gene STK32C

[10] = system: T4, YES
T4 construct: gene YES1

[11] = system: T5, YSK1
T5 construct: gene STK25

[12] = system: T6, YSK4
T6 construct: gene MAP3K19

[13] = system: ZAK
[14] = system: ZAP70
[15] = system: T7, p38-alpha
T7 construct: gene MAPK14

[16] = system: T8, p38-beta
T8 construct: gene MAPK11

[17] = system: T9, p38-delta
T9 construct: gene MAPK13

[18] = system: T10, p38-gamma
T10 construct: gene MAPK12
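Note: KINOMEscan scanMAX binding as percent activity remaining versus control; lower means stronger binding.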

SMILES	Percent Control [1] [%]	Percent Control [2] [%]	Percent Control [3] [%]	Percent Control [4] [%]	Percent Control [5] [%]	Percent Control [6] [%]	Percent Control [7] [%]	Percent Control [8] [%]	Percent Control [9] [%]	Percent Control [10] [%]	Percent Control [11] [%]	Percent Control [12] [%]	Percent Control [13] [%]	Percent Control [14] [%]	Percent Control [15] [%]	Percent Control [16] [%]	Percent Control [17] [%]	Percent Control [18] [%]
C[C@@H](Oc1cc(-n2cnc3ccc(OC4CCN(C)CC4)cc32)sc1C(N)=O)c1ccccc1Cl [GSK579289A]	40	87	32	7.1	26	2.7	77	100	100	87	74	32	69	93	100	76	100	81
COc1ccc2cc(-c3c(-c4ccncc4)nc(-c4ccc(S(C)(=O)=O)cc4C)n3C)ccc2c1 [SB-633825]	86	53	97	78	92	72	41	26	70	46	100	66	89	84	100	79	83	100
CCS(=O)(=O)c1ccc(OC)c(Nc2ncc(-c3cccc(OC)c3)o2)c1 [GW580509X]	100	100	99	100	100	100	100	100	100	74	81	96	100	100	100	100	100	100
COC(=O)Nc1nc2ccc(Oc3ccc(NC(=O)Nc4cc(C(F)(F)F)ccc4F)cc3)cc2s1.Cl [GW693917A]	87	100	76	100	100	67	100	100	94	51	100	12	6.8	82	18	10	96	46
CC(C)COC(=O)c1ccc2c(c1)/C(=C/Nc1ccc(S(N)(=O)=O)cc1)C(=O)N2 [GW416981X]	100	100	100	100	100	100	100	100	100	100	65	11	100	100	100	100	100	100
COc1cc(C=NNc2ncnc3c2cnn3-c2ccccc2)ccc1O [GW513184X]	96	100	97	100	100	100	89	100	100	74	97	3.1	48	99	100	88	88	97
NS(=O)(=O)c1ccc(N/N=C2\C(=O)Nc3ccc(-c4cnco4)cc32)cc1 [GW276655]	88	72	87	100	56	100	56	100	63	69	59	1.9	80	88	100	100	99	66
C/C(Nc1ccc(S(N)(=O)=O)cc1)=C1/C(=O)Nc2ccccc21 [GW335962X]	100	95	90	93	100	100	100	100	88	100	55	14	100	94	100	100	100	73
CCS(=O)(=O)c1ccc(OC)c(Nc2ncc(-c3cccc(F)c3)o2)c1 [GW621970X]	100	100	90	100	97	100	100	100	100	43	79	90	82	86	100	100	100	100
O=C1Nc2ccc(C(=O)c3ccco3)cc2C1=Cc1cc(Cl)c(O)c(Cl)c1 [GW406108X]	100	100	89	100	93	100	100	100	100	100	85	20	100	100	93	100	100	44
Cl.O=C(Nc1ccc(Oc2ccc3[nH]c(NC(=O)c4ccco4)nc3c2)cc1)Nc1cc(C(F)(F)F)ccc1F [GW683134A]	100	100	90	100	100	100	82	100	100	61	70	13	3.2	100	97	37	100	82
COc1cccc(-c2c[nH]c3c(N/N=C/c4ccncc4)ncnc23)c1 [GW814408X]	100	98	96	75	99	100	90	100	100	61	65	0.7	17	89	100	100	100	100
COc1ccc2c(-c3ccnc(Nc4cccc(OC(F)(F)F)c4)n3)cnn2n1 [GW810372X]	100	100	100	61	90	100	100	100	100	100	85	39	69	86	100	100	100	77
Cc1cc(O)cc(C)c1/C=C/c1cncc(C(N)=O)c1 [GW435821X]	100	100	100	100	93	100	100	100	100	100	95	84	87	96	100	100	100	100
Cl.O=C(Nc1ccc(Oc2ccc3[nH]c(NC(=O)c4ccccc4)nc3c2)cc1)Nc1cc(C(F)(F)F)ccc1F [GW709042A]	100	100	91	100	88	100	88	100	100	100	78	69	6.9	94	98	52	100	82
COc1ccc2[nH]c3c4[nH]c5ccc(OC)cc5c4c4c(c3c2c1)C(=O)NC4=O [GW296115X]	53	87	91	66	92	88	69	97	84	73	89	0	100	76	87	100	86	70
NS(=O)(=O)c1ccc(N/N=C2\C(=O)Nc3ccc(C(=O)NCc4ccncc4)cc32)cc1 [GW300657X]	93	59	92	78	95	73	100	100	100	100	76	2.4	100	85	100	100	100	42
COc1cc(C)c(N(C)C(=O)CN(C)C)cc1Nc1nc(Nc2cccc(F)c2C(N)=O)c2cc[nH]c2n1 [GSK2219385]	100	90	100	100	100	81	87	100	85	96	100	51	90	81	97	100	100	56
CC1=C(C(=O)Nc2ccc3[nH]ncc3c2)C(c2ccc3ccccc3c2)CC(=O)N1 (stereo not drawn) [GSK270822A]	93	62	92	85	86	76	83	88	96	68	68	75	92	99	100	100	94	100
NS(=O)(=O)c1ccc(N/N=C2\C(=O)Nc3ccc(C(=O)NCCc4c[nH]cn4)cc32)cc1 [GW300660X]	100	100	100	100	95	100	100	100	100	100	84	3.7	96	79	100	100	100	84

— publication PMC7826789 (International Journal of Molecular Sciences, 2021)
